In PubChem BioAssay (Tox21):
A number with no mark means an inactive call. Where a call stands in place of a potency, no number is given. Activity calls are given as the source filed them. Calls follow the shape of the dose curve; as a rule, active = well fitted curve in the direction sought with a large enough effect in the repeat runs; inconclusive = weak or mixed curves; inactive = flat fitted curve, though single readings scatter.

Assay: qHTS assay to test for compound auto fluorescence at 460 nm (blue) in HEK293 cell free culture (AID 720681)
Conditions: cell-free medium, autofluorescence 405/460 nm (blue); series mostly up to 91.3 µM
Text: U.S. Tox21 Program National Center for Advancing Translational Sciences [NCATS] NIH Chemical Genomics Center [NCGC] U.S. Environmental Protection Agency [EPA] National Institutes of Environmental Health Sciences [NIEHS] National Toxicology Program [NTP] U.S. Food and Drug Administration [FDA] Tox21 Assay Overview: Compound auto fluorescence often interferes with screening of the compound library against various biological targets and signaling pathways. Some of these compounds may have fluorophoric properties. Such properties may interfere with the assay outputs resulting in false positives and/or negatives. To decrease such complications and ensure the compound activities are relevant in terms of biological response, the Tox21 10K compound library was screened for auto fluorescence. From the fluorophores used as reporter signals in our screening assays, the auto fluorescence equivalencies of compounds against three fluorophores have been evaluated: Triamterene, Fluorescein and Rose Bengal sodium for blue, green and red fluorescence, respectively. The fluorescence intensities were measured using Excitation/Emission wavelengths at 405/460nm, 485/535nm and 540/590nm for blue, green and red labels, respectively. This assay includes the blue fluorescence data.
Tox21 Assay Protocol Summary: 5 uL of culture medium (DMEM containing 10% FBS) per well was dispensed into black wall/clear bottom 1536-well plates using a Multidrop Combi Dispenser (ThermoFisher Scientific, Waltham, MA). After 23 nL compound or DMSO vehicle was transferred into assay plate by a pintool work station (Kalypsys, San Diego, CA), fluorescence intensities in the assay plates were measured by an Envision (PerkinElmer, Shelton, CT) plate reader using three labels for measuring blue, green and red fluorescence at […] 460, 535 and 590nm respectively.

Row | SMILES | Potency | fluorescence, % of fluorescent control
1 | c1ccc(SSc2ccccc2)cc1 | inactive | –
2 | CCCCCCCCCCOC(=O)c1ccccc1C(=O)OCCCCCCCC | inactive | –
3 | Sc1nc2ccccc2s1 | inactive | –
4 | OC/C=C/CO | inactive | –
5 | COCCOc1cc2cc(C(=O)NC3CCN(C(C)C)CC3)n(CC(=O)Nc3ccc(Cl)cn3)c2cn1 | inactive | –
6 | CCCCCCCC/C=C\CCCCCCCCN | inactive | –
7 | CCCNCCC | inactive | –
8 | O=C(O)c1cc(N=Nc2ccc([N+](=O)[O-])cc2)ccc1O | inactive | –
9 | CC(C)=CCC1=C(O)c2ccccc2C(=O)C1=O | inactive | –
10 | CN1CCCCC1CCN1c2ccccc2Sc2ccc(S(C)=O)cc21 (stereo not given) | inactive | –
11 | CCCCCCCCCCCCCC[N+](C)(C)C | inactive | –
12 | Cc1c2ccccc2c(C)c2c1ccc1ccccc12 | inactive | –
13 | C#C[C@]1(OC(C)=O)CC[C@H]2[C@@H]3CCC4=C/C(=N/O)CC[C@@H]4[C@H]3CC[C@@]21CC | inactive | –
14 | CC[C@H](C)COC(=O)/C=C/c1ccc(N=Cc2ccc(OC)cc2)cc1 | inactive | –
15 | Nc1nc2c(ncn2COCCO)c(=O)[nH]1 | – | 0.0219% [at 18.6 µM]
16 | OC[C@@H](O)[C@@H](O)CO | inactive | –
17 | Cc1nc2n(c(=O)c1CCN1CCC(c3noc4cc(F)ccc34)CC1)CCCC2 | inactive | –
18 | Cc1cc(-c2ccc(N=Nc3cc(S(=O)(=O)O)c4ccccc4c3N)c(C)c2)ccc1N=Nc1cc(S(=O)(=O)O)c2ccccc2c1N | inactive | –
19 | C=CC(=O)Nc1cc2c(Nc3ccc(F)c(Cl)c3)ncnc2cc1OCCCN1CCOCC1 | inactive | –
20 | CCCCCCC1CCCC(=O)O1 (stereo not given) | inactive | –

Row | SMILES | Potency | fluorescence, % of fluorescent control
21 | CC(N=C(NC#N)Nc1ccncc1)C(C)(C)C (stereo not given) | inactive | –
22 | CNc1ccc([N+](=O)[O-])cc1 | inactive | –
23 | Cc1cccc(C(=O)O)c1O | inactive | –
24 | CC(=O)Oc1cc2c(s1)CCN(C(C(=O)C1CC1)c1ccccc1F)C2 (stereo not given) | inactive | –
25 | C=C(C)c1cccc(C(=C)C)c1 | inactive | –
26 | CC(CO)Oc1ccccc1 (stereo not given) | inactive | –
27 | O[C@@H]([C@H](O)[C@H](O)CBr)[C@H](O)CBr | inactive | –
28 | COC(=O)c1ccccc1C | inactive | –
29 | O=[N+]([O-])c1ccc(O)cc1C(F)(F)F | inactive | –
30 | FC(F)(F)c1cccc(Cl)c1 | inactive | –
31 | CCCCCCOC(=O)C(C)CC (stereo not given) | inactive | –
32 | O=C1c2ccccc2C(=O)N1SC1CCCCC1 | inactive | –
33 | CC1(C)CCC[C@]2(C)[C@H]3CCO[C@]3(C)CC[C@@H]12 | inactive | –
34 | O=C(O)c1cc(-c2ccc(F)cc2F)ccc1O | – | 0.0528% [at 18.6 µM]
35 | C=CC(C)(CCC=C(C)C)OC=O (stereo not given) | inactive | –
36 | CC(CCc1ccccc1)NCC(O)c1ccc(O)c(C(N)=O)c1 (stereo not given) | inactive | –
37 | COc1ccc(-c2coc3cc(O)ccc3c2=O)cc1 | inactive | –
38 | Cc1ccc(O)c(N)c1 | inactive | –
39 | O=C(O)Cc1ccccc1Nc1c(Cl)cccc1Cl | inactive | –
40 | Cc1ccc(C(=O)O)cc1 | inactive | –
